Source: PubChem BioAssay
The sample as a whole holds a higher share of hits than the screen did.
Dicer processing = inhibitors of human Dicer processing of pre-microRNA; Q9UPY3; z-score at 25 µM; 6% of 47,000 active; cat-ELCCA pre-miR-21 Dicer processing, chemiluminescence; stronger effect = higher value; AID 1347074; in the data active = z-score above about 3, passing the limit was not always enough;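 note: higher signal means more uncleaved substrate so more Dicer inhibition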
Large screens that a line does not name were inactive.

Cn1c(=O)c2c(ncn2CC(=O)NCc2ccccn2)n(C)c1=O	none
CCCCCOC(=O)C1=C(C)NC2=C(C(=O)CC(C)(C)C2)C1c1cccc(O)c1 (stereo unspecified)	none
Cc1cc(C)c2c(N)c(C(=O)O)sc2n1	none
C=CCN1C(=O)C(O)(CC(=O)c2ccc(OCC)cc2)c2cc(Br)ccc21 (stereo unspecified)	none
CCN1C(=O)C2(/C(=C(/O)c3ccc(OC)cc3)C(=O)C(=O)N2CCCN(C)C)c2ccccc21 (stereo unspecified)	Dicer processing 3.3
Nc1cc(=O)[nH]n1C1CCN(c2ccccc2)CC1	Dicer processing 3.2
COC(=O)Cn1nnc(N2CCOCC2)n1	none
Clc1ccc(C2=NN3C(C2)c2ccccc2OC3c2ccncc2)cc1 (stereo unspecified)	Dicer processing 6
COc1cc2c(cc1OC)C(c1ccccc1N)=NCC2	none
NS(=O)(=O)c1cccc(-c2ccc(C3Nc4ccccc4-c4nc5ccccc5n43)o2)c1 (stereo unspecified)	none
O=C(Nc1cccc(C(F)(F)F)c1)Oc1ccc(F)cc1Cl	none
CC1(C)OC(=O)C(=NNc2cc(C(F)(F)F)cc(C(F)(F)F)c2)C(=O)O1	Dicer processing 5.1
N/C(=N/S(=O)(=O)c1cc(C(F)(F)F)cc(C(F)(F)F)c1)c1ccc(Cl)cc1	none
CN(C)c1ccc(C2Nc3cc(Cl)ccc3O2)c(Cl)c1 (stereo unspecified)	none
CC1(C)CC(=O)C(C(C2=C(O)CC(C)(C)CC2=O)c2cc(Br)ccc2O)C(=O)C1 (stereo unspecified)	none
Cc1cc(NC(=O)CSCC(=O)O)n(C)n1	none
CSc1ccc(C2C3=C(CCCC3=O)Nc3ccccc3N2C(=O)c2ccccc2)cc1 (stereo unspecified)	none
COc1ccc(O)c(C2=NN3C(C2)c2ccccc2OC3c2ccccc2)c1 (stereo unspecified)	Dicer processing 8.34
COCc1nnc(NC(=O)c2ccco2)s1	none
CS(=O)(=O)c1ccc(-c2nnn(CC(=O)O)n2)cc1	none
CCn1c(-c2oc3nc(-c4ccccc4)cc(-c4ccco4)c3c2N)n[nH]c1=S	none
CCCOC(=O)Cn1nnc2sc3c(c2c1=O)CCCC3	none
CC(=O)Nc1c(-c2ccccc2)oc2ccccc2c1=O	Dicer processing 3.3
OC[C@H](O)[C@H](O)[C@@H](O)[C@@H](O)C1NCCS1 (stereo partly specified)	none
O=[N+]([O-])c1c(Nc2cccc(C(F)(F)F)c2)ncnc1Nc1cccc(C(F)(F)F)c1	none
CCOc1ccc(C2Nc3c(C)cccc3-c3cc(C)nn32)cc1 (stereo unspecified)	none
O=C(CSC1=NNC(c2ccccn2)S1)c1cccc(F)c1 (stereo unspecified)	none
O=C1CC(c2ccc3c(c2)OCO3)c2c(n[nH]c2-c2ccc(Cl)cc2)N1 (stereo unspecified)	none
Cc1ccc2oc(-c3ccccc3)cc(=O)c2c1	Dicer processing 4.7
COc1ccc(/C(O)=C2\C(=O)C(=O)N(CCN3CCOCC3)C2c2ccc(F)cc2)cc1 (stereo unspecified)	Dicer processing 3.2
CCCCOc1ccc(C2c3c(oc4ccccc4c3=O)C(=O)N2c2nncs2)cc1OCC (stereo unspecified)	none
O=c1c2cc(-c3ccccc3)sc2ncn1/N=C/c1ccccc1Cl	none
NNC(=O)CSc1nnc2nnc3ccccc3n12	none
CCOc1cccc(C2c3c(oc4ccccc4c3=O)C(=O)N2c2nnc(C(C)C)s2)c1 (stereo unspecified)	none
Cc1cccc(NC(=S)N/N=C\c2cccc3ccccc23)c1C	none
Cc1cc(C)c2nc(C3C(=O)c4ccccc4C3=O)ccc2c1	none
COC(=O)c1ccc(C2c3c(oc4ccccc4c3=O)C(=O)N2c2nc(C)c(C)s2)cc1 (stereo unspecified)	none
Cc1ccccc1COc1ncnc2cc(Cl)ccc12	none
COc1ccc(NC2CC(=O)N(c3cccc4ccccc34)C2=O)cc1 (stereo unspecified)	none
COc1ccccc1-c1noc(CSc2nc(N)cc(=O)[nH]2)n1	none
O=C(c1cc2n(n1)C(C(F)(F)F)CC(c1ccc(Br)cc1)N2)N1CCOCC1 (stereo unspecified)	Dicer processing 5
COC(=O)c1sc2ccccc2c1OC(=O)c1c(-c2c(Cl)cccc2Cl)noc1C	none
COc1cccc(C2Nc3c(C)cc(C)cc3-c3cc(C)nn32)c1O (stereo unspecified)	none
C/C(=N\NS(=O)(=O)c1ccc(C)cc1)c1ccc(OCCOc2ccc([N+](=O)[O-])cc2)cc1	none
CNC(=O)n1nc(C)c(Cc2csc3ccc(Cl)cc23)c1C	none
CCOC(=O)C1=C(C)NC(=O)NC1c1ccc(N(C)C)c([N+](=O)[O-])c1 (stereo unspecified)	none
COc1ccc(C2CC(=O)C3=C(C2)NC(C)=C(C(=O)OCC(C)C)C3c2ccncc2)cc1 (stereo unspecified)	none
CCOC(=O)c1sc(S(C)=NC(=O)c2ccc(Cl)cc2)c2c1CCC=C2 (stereo unspecified)	none
COc1ccc(N2C(=O)C3C4c5ccccc5C(c5ccccc54)C3C2=O)cc1 (stereo unspecified)	none
Cc1ncc(-c2nnnn2-c2ccccc2)c(C(F)(F)F)n1	none
Cc1nc2ccc(Cc3ccc4nc(C)[nH]c4c3)cc2[nH]1	Dicer processing 5
COc1cc(OC)cc(C(=O)Nc2nc3c(s2)CCc2cc(OC)ccc2-3)c1	none
Clc1ccc(-c2cnc(SCc3c(Cl)cccc3Cl)o2)cc1	none
COc1ccc(N2C(=O)C3ON(c4ccccc4)C(c4ccco4)C3C2=O)cc1 (stereo unspecified)	none
Cc1ccc(S(=O)(=O)NCCc2ccc(S(N)(=O)=O)cc2)cc1	none
COc1ccc(C2Oc3c(OC)cccc3C3CC(c4cc(C)ccc4O)=NN32)cc1O (stereo unspecified)	none
Cc1cc(C(=O)O)nc2ccccc12	none
CC1CCCCN1C(=O)c1nn2c(c1Br)NC(c1cccs1)CC2C(F)(F)F (stereo unspecified)	none
CCOC(=O)C(NC(=O)CC)(Nc1ccc(F)c(F)c1F)C(F)(F)F (stereo unspecified)	none
CCNC(=O)c1cc([N+](=O)[O-])cc2c1-c1ccc([N+](=O)[O-])cc1C2=O	none
O=C(NCc1cccs1)NCc1cccs1	none
CC1=NC(=O)CN1c1ccc(N)cc1	Dicer processing 4
c1ccc2oc(NC3=NCN(CCN4CCOCC4)CN3)nc2c1	none
O=C1C2ON(c3ccccc3)C(c3cccnc3)C2C(=O)N1c1ccc(F)cc1 (stereo unspecified)	none
Cc1nnc(NC(=O)CSc2nncn2C)s1	none
Cc1ccc(Cl)cc1NC(=S)Nc1ccc(-n2nccc2C(F)(F)F)cc1	none
CC(C)(C)NC(=O)c1cnn2c1NC(c1ccc(F)cc1)CC2C(F)(F)F (stereo unspecified)	none
CN(Cc1ccccc1)C(=S)Nc1ccc(Cl)cc1	none
O=C(Nc1ccccc1)Oc1cccc(F)c1OC(=O)Nc1ccccc1	Dicer processing 3.43
O=C(N/N=C/c1cccc2ccccc12)N/N=C/c1cccc2ccccc12	none
O=[N+]([O-])c1ccsc1Oc1ccc(Cl)cc1	none
CCSC1=C(C#N)C(=O)NC(c2ccc(N(C)C)cc2)S1 (stereo unspecified)	none
Cc1nc2ccccn2c1-c1csc(Nc2ccccn2)n1	none
